We go through 52 compounds from PubChem BioAssay AID588342 (National Center for Advancing Translational Sciences (NCATS), 2011).

About 25,000 (6.9%) of roughly 360,000 compounds were called active. Not shown: some 9% with an inconclusive outcome. Many of the other results were omitted from the sample, so actives are more common in it than they were. Values without a mark were called inactive. Calls come from the whole dose curve; as a rule, active = well fitted inhibition curve with a large enough effect; inconclusive = small, poorly fitted or top-dose-only effect; inactive = flat fitted curve, though single readings scatter.

The target of this assay is Luciferin 4-monooxygenase (Photinus pyralis) (UniProt P08659). Put plainly: qHTS profiling assay for firefly luciferase inhibitor/activator using purifed enzyme and Km concentrations of substrates (counterscreen for miR-21 project).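 For activity change, negative = inhibition: plate controls were vehicle for no effect and reference inhibitor for full effect.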 Note: nearly all actives have a fitted effect of over 55% in size. To be noted: purified FLuc, luminescence inhibition; series mostly up to 57.5 µM; activity change, negative = inhibition: at the top concentration. The text has this: MLPCN Grant: 1 R21 NS059478-01 (miR-21 grant) Assay Provider: NCGC NCGC Assay Overview: Firefly (Photinus pyralis) luciferase is one of the most commonly used transcriptional reporters for a number of reasons. It is considered one of the more dynamically responsive reporters -that is, responsive to changes in reporter transcription - as it requires no post-translational modifications and is enzymatically active directly after protein synthesis (Wood, 1998). Additionally, the half-life of the luciferase protein is short relative to other reporter-gene products (Wood, 1995). Whereas reporters with long half-lives potentially allow for increased signal due to accumulation of reporter-gene product, once accumulated in the cell, dynamic changes in reporter-gene expression may be difficult to detect(Fan and Wood, 2007; Almond et al., 2004). It has been shown that wild-type P. pyralis luciferase has a half-life of approximately […] hours in mammalian cells (Thompson et al., 1991). Firefly luciferase reporter-gene assays are also generally considered one of the most sensitive assay types (Wood, 1995; Wood, 1998). Although light produced in a bioluminescence reaction is of lower intensity than that produced during fluorescence emission, this is offset by little to no background light inherent to luminescent assays. Thus the luciferase reporter can be expressed at much lower levels than fluorescent proteins while still providing robust signal. # However, it was initially observed, in 1991, by Thompson et al., that compounds that resemble the substrates of firefly luciferase (FLuc) can act as competitive inhibitors of the enzyme, and that these compounds, upon interaction with luciferase in the cell, can actually stabilize the protein and increase its half-life. Accumulated intracellular FLuc protein can be measured as an increase in luminescence signal, upon addition of detection reagents (which contain high concentrations of FLuc substrates) commonly used in high-throughput screening. In cell-based reporter gene assays that use FLuc as the reporter gene to quantitate the potential influence of a given compound against the target biology, this apparent increase in luminescence can mistakenly be interpreted as identification of a compound that is active against the target of interest. This is the case for the miR-21 FLuc reporter gene assay used to identify inhibitors of the miR-21 pathway (PubChem AID 2289) - compounds of interest will inhibit miR-21 biogenesis/expression or activity, and are identified by causing an increase in luminescence, due to increased FLuc translation. However, FLuc inhibitory compounds that stabilize the FLuc protein will give an identical read-out, making it difficult to distinguish compounds that are active against the target from those active against FLuc. Previous profiling work to determine the prevalence of compounds that affect FLuc enzymatic activity (PubChem AID 411) identified that ~3% of the MLSMR library (then at ~72K) inhibited FLuc. […] Since the MLSMR had grown to ~350K compounds, and since it was expected that a significant percentage of compounds found active in the miR-21 FLuc assay would be FLuc inhibitors, the library was screened for activity against FLuc using a biochemical assay of purified FLuc and KM concentrations of FLuc substrates (D-luciferin and ATP).
Luciferin 4-monooxygenase (Photinus pyralis), sequence (P08659 whole entry, looked up): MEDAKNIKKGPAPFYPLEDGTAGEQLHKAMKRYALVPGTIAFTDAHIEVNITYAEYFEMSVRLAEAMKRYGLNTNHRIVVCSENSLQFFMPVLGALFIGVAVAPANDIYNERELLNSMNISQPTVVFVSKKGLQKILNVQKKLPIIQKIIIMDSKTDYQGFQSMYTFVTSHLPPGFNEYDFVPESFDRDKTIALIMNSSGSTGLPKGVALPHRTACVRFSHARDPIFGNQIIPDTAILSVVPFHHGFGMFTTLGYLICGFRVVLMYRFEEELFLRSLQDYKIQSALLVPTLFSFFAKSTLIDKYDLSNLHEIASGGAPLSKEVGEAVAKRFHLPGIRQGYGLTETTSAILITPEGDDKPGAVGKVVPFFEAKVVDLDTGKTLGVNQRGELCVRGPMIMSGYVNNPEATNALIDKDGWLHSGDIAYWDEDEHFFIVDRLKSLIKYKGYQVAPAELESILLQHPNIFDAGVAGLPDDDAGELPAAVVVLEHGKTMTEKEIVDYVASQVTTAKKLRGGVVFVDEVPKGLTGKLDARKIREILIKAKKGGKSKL
NCGC Assay Protocol Summary: Reagents: 50mM Tris acetate, pH 7.5; 10mM Mg acetate; 10uM D-luciferin (Sigma #L9504); 10uM ATP; 0.01% Tween-20; 0.05% BSA; 10nM P. pyralis luciferase (Sigma #L9506) Control compounds used were two known firefly luciferase inhibitors (compounds (2) and (5) in Auld et al., 2010), and DMSO. […]
`Cc1cc(C)c(-c2n[nH]c3c2C(c2ccccc2F)N(CCO)C3=O)c(O)c1` (configuration not stated): the “activity change, negative = inhibition” value is -1.58%. Take `Cc1ccc(N2CCN(C(=O)CCc3c(C)nc4c(c3C)c(=O)n(C)c(=O)n4C)CC2)c(C)c1`: the “activity change, negative = inhibition” value was -0.374%.

For the compound `CCOC(=O)C1=C(c2ccccc2)Nc2ncnn2C1c1ccc(Cl)cc1` (configuration not stated), the “activity change, negative = inhibition” value is -10%. On to `Cc1c(-c2nsc(NC(=O)c3cccc(Cl)c3)n2)nnn1-c1ccccc1C(F)(F)F`, for which the Potency was 12 µM (active). Consider `CCOC(=O)NC(=O)CSc1nnc(SCCC(=O)O)s1`, for which the “activity change, negative = inhibition” value was 2.64%. As to `Cc1cccc(NC(=O)CSc2nc3c(oc4ccccc43)c(=O)n2-c2ccc(F)cc2)c1`, the “activity change, negative = inhibition” value was 3.43%. For `CCc1ccc(-c2cc(C(=O)NN3CCN(C)CC3)c3ccccc3n2)cc1`, the Potency was 2.69 µM (active). Regarding `Cc1occc(=O)c1OCc1ccc(F)cc1`, the “activity change, negative = inhibition” value is -0.892%.

Regarding `O=C(CCNC(=O)c1ccc([N+](=O)[O-])cc1)NC1CCCCC1`, the “activity change, negative = inhibition” value was -0.597%. Turning to `COCCn1c(C)cc(C(=O)CSc2nnc(C3CC3)n2C2CC2)c1C`, the Potency is 19 µM (active). As for `CCOc1ccccc1CNC(=O)c1ccc2c(c1)nc1n2CCC(C)C1` (configuration not stated), the “activity change, negative = inhibition” value was -7.25%.

Consider `COc1ccccc1NC(=O)c1cc(S(=O)(=O)NCCc2ccccc2)ccc1F`, for which the “activity change, negative = inhibition” value was -0.596%. Same read-out and setting: with `O=C(CSc1ccc(-c2ccco2)nn1)NCc1ccc2c(c1)OCO2` the figure was -18%.

`CCc1cccc(CC)c1NC(=O)COc1ccccc1C(=O)c1cc(C#N)c(=O)n(C2CCCCC2)c1`: the “activity change, negative = inhibition” value was 0.626%. As to `Cc1ccc(CSc2ccc(S(=O)(=O)N3CCCCC3)cn2)cc1`, the “activity change, negative = inhibition” value was 4.03%. With `CC(=O)Nc1ccccc1Sc1ccc2c3c(cccc13)C(=O)N(c1ccc(C)cc1)C2=O`, the “activity change, negative = inhibition” value was 0.663%.

For the compound `Cc1ccc(Cl)cc1NC(=O)CCC(=O)N1CC(C)Sc2ccccc21` (configuration not stated), the “activity change, negative = inhibition” value was -4.47%. Turning to `O=C(O)Cc1ccc(NCc2ccccc2Cl)cc1`, the Potency was 7.57 µM (active).

As to `Cc1cc(C)n2nc(CNS(=O)(=O)c3c(F)c(F)c(F)c(F)c3F)nc2n1`, the “activity change, negative = inhibition” value is -0.955%. Still for that read-out and setting: with `COc1ccc2cc(CCl)c(Cl)nc2c1` the figure was -20.6%.

In the case of `CCOc1ccc(NC(=O)C(CC(C)C)N2Cc3ccccc3C2=O)cc1` (configuration not stated), the “activity change, negative = inhibition” value was -1.23%. Regarding `CCN1CCc2nc3sc(C(=O)Nc4ccccc4OC(F)(F)F)c(N)c3cc2C1`, the “activity change, negative = inhibition” value is 0.475%. Regarding `CC(=O)Nc1nc(C)c(-c2csc(Nc3ccc(S(N)(=O)=O)cc3)n2)s1`, the “activity change, negative = inhibition” value was -1.06%.

`COc1ccc(C(=O)Cc2cnn(-c3ccccc3)c2)c(O)c1`: the Potency is 3.38 µM (active).

For `CC(C)(C)NS(=O)(=O)c1ccc(NC(=O)C2CCCO2)cc1` (configuration not stated), the “activity change, negative = inhibition” value was -1.57%. In the case of `COc1ccc(NC(=O)CSc2ncnc3[nH]ncc23)cc1`, the “activity change, negative = inhibition” value is -2.98%. On to `c1ccc2[nH]c(-c3nc4ccccc4[nH]3)nc2c1`, for which the Potency is 2.13 µM (active). For the compound `CCC(Sc1nnc(-c2ccc(OC)cc2)c(-c2ccc(OC)cc2)n1)C(=O)NC1CCCCC1` (configuration not stated), the “activity change, negative = inhibition” value was -1.88%.

`CC1Cc2ccccc2N1S(=O)(=O)c1cccc(C(=O)NCC(c2ccco2)N2CCCC2)c1` (configuration not stated): the “activity change, negative = inhibition” value is -0.976%. As for `C/C(=N\NC(=O)c1cc(-c2ccc(O)cc2)nc2ccccc12)c1cccnc1`, the Potency is 6.01 µM (active). As to `CCOC(=O)c1c(C)oc2nc(C)nc(Nc3ccc(CC)cc3)c12`, the “activity change, negative = inhibition” value is -5.35%. In the case of `O=C(CSc1ccc(-c2ccco2)nn1)Nc1cccc(F)c1`, the Potency is 12 µM (active). On to `COc1ccccc1CNC(=O)C(Cc1ccccc1)NS(=O)(=O)c1ccc2c(c1)oc(=O)n2C` (configuration not stated), for which the “activity change, negative = inhibition” value is -2.22%.

Turning to `CN(CC(=O)Nc1ccc(OC(F)(F)F)cc1)C(=O)C1CCC1`, the “activity change, negative = inhibition” value is -4%. On the same count and under the same terms, with `O=C(NC1=NCCS1)[C@H](Cc1ccccc1)N1C(=O)c2ccccc2C1=O` the figure was 2.88%; with `CC(=O)c1ccc(N2CCN(c3nc4c(S(=O)(=O)c5ccccc5)nnn4c4ccc(Cl)cc34)CC2)cc1`, 1.59%. Same read-out and setting: as for `O=C(NCc1ccccc1)c1onc(CSc2nc3ccccc3[nH]2)c1C(=O)NCc1ccccc1`, the figure is 2.2%. For the compound `Cn1cc(-c2ccccc2)cc(C#N)c1=O`, the “activity change, negative = inhibition” value is 2.58%. Consider `COc1ccc(-c2cc(C(F)(F)F)n3nc(-c4ccccc4)cc3n2)cc1OC`, for which the “activity change, negative = inhibition” value was -0.561%. `COc1ccc(-n2nnnc2CNC(=O)c2ccc3ccccc3c2)cc1`: the “activity change, negative = inhibition” value is 2.8%. Same read-out and setting: as for `O=C(Cc1ccc(Cl)cc1)NCC(c1cccs1)S(=O)(=O)c1ccc(Cl)cc1` (configuration not stated), the figure is -14.2%. In the case of `CCn1c(=O)cc(OCC(=O)Nc2cc(Cl)c(OC)cc2OC)c2ccccc21`, the “activity change, negative = inhibition” value was -0.432%.

Consider `O=C(CSCc1ccc(Cl)cc1)N1CCN(Cc2ccc3c(c2)OCO3)CC1`, for which the “activity change, negative = inhibition” value was 1.28%.

As for `Cc1ccc2sc(N(Cc3cccnc3)C(=O)C3COc4ccccc4O3)nc2c1C` (configuration not stated), the “activity change, negative = inhibition” value is 5.08%. On the same count and under the same terms, with `COc1ccc(-c2nn(-c3ccccc3)cc2/C=C2/SC(=S)N(CCCC(=O)O)C2=O)c(C)c1` the figure was -4.65%; with `Cc1cc(Oc2ccc(Cl)cc2)nc(SCC(=O)c2ccccc2)n1`, -2.98%. Take `O=C(Cn1cnc2c(cnn2-c2ccccc2)c1=O)NCc1ccccc1`: the “activity change, negative = inhibition” value is 0.29%. For `Cc1ccc(CNS(=O)(=O)CCNC(=O)c2ccccc2)cc1`, the “activity change, negative = inhibition” value was -1.29%. The same measure, in the same setting: as for `CN(CC(=O)Nc1ccc(Cl)cc1)CC(=O)Nc1cccc2ccccc12`, the figure is 2.54%. In the case of `CCCSc1nsc(N)n1`, the “activity change, negative = inhibition” value is 1.46%. With `COc1ccc(C(=O)Nc2ccccc2C(=O)N/N=C/c2ccc(O)c(OC)c2)cc1`, the Potency was 0.012 µM (active).

As to `O=C(Nc1ccc(NC(=O)c2cccs2)cc1)c1ccc2ccccc2c1`, the “activity change, negative = inhibition” value was -5.42%.
